This passage reports Potency results from PubChem BioAssay (Tox21).

Where “and” joins values, the source holds several entries; their conditions need not be identical. Equal entries are not always repeated. Inconclusive results are not listed. Some compounds were tested as several samples or in several runs, with calls that do not always agree. Calls of active or inactive are those of the source. Unless noted, calls come from the whole dose curve; as a rule, active = well fitted curve in the direction sought with a large enough effect in the repeat runs; inconclusive = weak or mixed curves; inactive = no such curve, though single readings can be large; an effect the other way counts as inactive or inconclusive.

Test [1] can be described thus: qHTS assay to identify small molecule agonists of the vitamin D receptor (VDR) signaling pathway - cell viability counter screen (AID 743224). Note: nearly all actives have a fitted effect of over 50% in size. Note: potency is the fitted concentration of half-maximal effect. Put shortly:
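Luminescence from CellTiter-Glo, read after 30 min at room temperature, reports viability of VDR-bla cells treated with compounds for 16 h at 37C in the wells used for the beta-lactamase FRET read.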
(In general: In qHTS, concentration-response curves come from the screen itself.)

Test [2] is described as follows: qHTS assay to identify small molecule antagonists of the vitamin D receptor (VDR) signaling pathway - cell viability counter screen (AID 743225). Note: nearly all actives have a fitted effect of over 50% in size. Put shortly:
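Luminescent cell viability (CellTiter-Glo) in VDR-bla HEK 293T cells after 16 h compound exposure at 37C in the presence of 3 nM final 1-alpha,25-dihydroxy vitamin D3.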

Test [3] is described as follows: qHTS assay to identify small molecule agonists of the NFkB signaling pathway - cell viability counter screen (AID 1159515; calls by dose curve; note: nearly all actives have a fitted effect of over 55% in size). The gist of the method:
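Luminescence from CellTiter-Glo (30 min, room temperature) gives viability, measured in the same wells as the beta-lactamase reporter read. Cells were NFkB-bla ME-180, 2,000 per well, treated 5 hr with compounds.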

A short description of test [4]: qHTS assay to identify small molecule agonists of the endoplasmic reticulum stress response signaling pathway (AID 1159516; active = well fitted activation curve with a large enough effect in the signal ratio in the repeat runs, not every such curve was filed as active; the % refers to the signal ratio). Put shortly: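 Read-out is beta-lactamase cleavage of a FRET substrate (405 nm excitation; 460 and 530 nm emissions) in ESRE-bla HeLa cells after a 5 hr compound exposure at 37 C. Substrate incubation ran 2 hr at room temperature.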
Test [5] is described as follows: qHTS assay to identify small molecule agonists of the endoplasmic reticulum stress response signaling pathway - cell viability counter screen (AID 1159517; calls by dose curve; note: nearly all actives have a fitted effect of over 50% in size). Put shortly: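 HeLa cells carrying an ESRE-driven beta-lactamase reporter receive compound for 5 hr at 37 C. Cell viability is then gauged with CellTiter-Glo by luminescence, 30 min at room temperature.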
A short description of test [6]: qHTS assay to identify small molecule antagonists of the retinoid-related orphan receptor gamma (ROR-gamma) signaling pathway - cell viability counter screen (AID 1159520). Note: nearly all actives have a fitted effect of over 50% in size. The gist of the method:
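Cytotoxicity was read from cellular ATP (CellTiter-Glo luminescence) after 16 hr at 37 C with 1 uM doxycycline induction. The inducer was added 2 hr after compound transfer to Tet-on ROR gamma CHO cells.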

The target of test [7] is Nuclear receptor ROR-gamma (Homo sapiens) (UniProt P51449). Nature of the test: qHTS assay to identify small molecule antagonists of the retinoid-related orphan receptor gamma (ROR-gamma) signaling pathway (AID 1159521; note: nearly all actives have a fitted effect of over 50% in size; note: potency is the fitted concentration of half-maximal effect). The gist of the method:
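CHO cells expressing RORγ under a TET-on promoter, luciferase under RORE control. Dox 1 uM final, 16 h; compounds added 2 h prior. Luminescence decrease measured.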

Test [8] in a line: qHTS assay to identify small molecule agonists of the AP-1 signaling pathway - cell viability counter screen (AID 1159525; calls by dose curve; note: nearly all actives have a fitted effect of over 55% in size). Put shortly: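 Luminescent ATP readout (Cell Titer Glo, 30 min RT), normalised to DMSO and tetra n-octyl ammonium bromide controls. Cells were ME-180 AP-1-bla in 0.5% dialyzed FBS Opti-MEM, with a 5 h, 37 °C compound exposure.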
Test [9] in a line: qHTS assay to identify small molecule agonists of the AP-1 signaling pathway (AID 1159526; calls by dose curve).
Test [10] can be described thus: qHTS assay to identify small molecule antagonists of the retinoid acid receptor (RAR) signaling pathway - cell viability counter screen (AID 1159551). Note: nearly all actives have a fitted effect of over 35% in size. Put shortly:
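Luminescent ATP quantitation (CellTiter-Glo) gave cell viability in C3RL4 cells exposed to test chemicals for 6 h at 37 C alongside 1 uM final retinol.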

Test [11] can be described thus: qHTS assay to identify small molecule antagonists of the retinoic acid receptor (RAR) signaling pathway (AID 1159552; note: nearly all actives have a fitted effect of over 50% in size). The gist of the method: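 Readout: luciferase luminescence, 30 min post-reagent at RT. Setup: C3RL4 RARE reporter cells, compounds plus retinol 1 uM final, 6 hr incubation at 37 C and 5% CO2.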
A short description of test [12]: qHTS assay to identify small molecule agonists of the retinoic acid receptor (RAR) signaling pathway (AID 1159553). Note: potency is the fitted concentration of half-maximal effect. To be noted: C3RL4 RARE luciferase reporter, agonist, 6 h; activation: at 73.3 µM (top of the series) unless noted. Put shortly: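 Luminescence from a RARE-driven luciferase reporter in C3RL4 cells served as the read-out, measured after 30 min with detection reagent at room temperature. Compounds in DMSO were applied for 6 hr at 37 C following overnight seeding.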

Test [13] addresses Retinoic acid receptor RXR-alpha (Homo sapiens) (UniProt P19793). Nature of the test: qHTS assay to identify small molecule agonists of the RXR signaling pathway (AID 1159527; calls by dose curve; note: nearly all actives have a fitted effect of over 35% in size; note: potency is the fitted concentration of half-maximal effect). The gist of the method:
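Beta-lactamase reporter assay, agonist format. Engineered HEK 293T line, charcoal-stripped FBS at 2%, overnight (16 hr) exposure, fluorescence at 460 and 530 nm after 405 nm excitation.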

The nature of test [14]: qHTS assay to identify small molecule agonists of the RXR signaling pathway - cell viability counter screen (AID 1159529). The gist of the method:
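Same-well viability check after the LiveBLAzer FRET read: CellTiter-Glo added, luminescence measured after 30 min at room temperature. Reporter HEK 293T cells had been treated with compounds for 16 hr following a 5 hr preincubation.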

Sequence of Retinoic acid receptor RXR-alpha (Homo sapiens) (P19793 whole entry, looked up): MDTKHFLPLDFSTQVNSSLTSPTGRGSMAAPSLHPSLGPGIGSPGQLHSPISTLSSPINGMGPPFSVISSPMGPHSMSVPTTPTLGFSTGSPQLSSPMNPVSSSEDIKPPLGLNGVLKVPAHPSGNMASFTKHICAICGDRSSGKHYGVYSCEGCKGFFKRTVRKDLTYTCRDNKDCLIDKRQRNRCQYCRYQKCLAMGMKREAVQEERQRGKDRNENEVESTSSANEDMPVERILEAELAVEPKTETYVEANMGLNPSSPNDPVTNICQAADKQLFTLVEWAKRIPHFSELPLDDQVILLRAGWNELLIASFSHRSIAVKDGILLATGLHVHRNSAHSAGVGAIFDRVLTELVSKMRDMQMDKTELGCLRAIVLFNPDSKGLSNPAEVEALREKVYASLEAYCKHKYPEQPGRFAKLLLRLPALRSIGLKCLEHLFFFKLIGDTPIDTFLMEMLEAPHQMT

For the compound `CC/C=C\C/C=C\C/C=C\CCCCCCCC(=O)O`, the Potency entry in test [1] was “inactive and 49 µM (active)”. In addition, the Potency result in test [2], in test [3], in [4], in test [5], in test [6] and in test [7] was “inactive” in each case. Besides, the Potency entry in [8], in test [9], in [10], in [11] and in test [12] was “inactive” in each case.
Turning to `O=C1CCc2ccccc2O1`, the Potency result in test [1], in test [2], in test [3], in test [4], in [5] and in [6] was “inactive” each time. Also, the Potency entry in test [8], in test [9], in test [13], in test [14] and in test [10] was “inactive” in each case.
For `Cc1ccc(S(=O)(=O)O)cc1C`, the Potency entry in test [1], in test [2], in [3], in [4], in [5] and in test [6] was “inactive” each time. The Potency result in [8], in test [9], in test [14], in test [10] and in [11] was “inactive” in each case. Moreover, the Potency result in test [13] was “inactive and 9.77 µM (active)”.
For the compound `CC(=O)Nc1ccc2c(c1)Cc1cc(NC(C)=O)ccc1-2`, the Potency entry in test [1], in [2], in [3], in test [4], in test [5] and in [6] was “inactive” in each case. The Potency entry in [7], in test [8], in test [9], in [13], in test [14] and in test [10] was “inactive” throughout. Further, the Potency in test [12] was 30.6 µM (active).
In the case of `C/C=C/C(=O)N(CC)c1ccccc1C`, the Potency result in test [1], in test [2], in [3], in test [4], in [5] and in [6] was “inactive” throughout. For the same compound, the Potency result in [7], in [8], in test [9], in [13], in [14] and in test [10] was “inactive” each time.
Turning to `Clc1ccc(Sc2cc(Cl)c(Cl)cc2Cl)cc1`, the Potency result in test [1], in test [3], in test [4], in test [5], in test [6] and in [7] was “inactive” throughout. Also, the Potency result in test [8], in test [9], in test [13], in test [14], in test [10] and in test [11] was “inactive” in each case. The Potency result in test [12] was “inactive”.
For the compound `CC1(C)C(C=C(Cl)Cl)C1C(=O)OCc1cccc(Oc2ccccc2)c1` (centres undefined), the Potency result in [1], in test [2], in test [3], in [4], in test [5] and in [6] was “inactive” throughout. In addition, the Potency result in test [8], in test [9], in test [13] and in test [14] was “inactive” each time. Moreover, the Potency in test [7] is 54.1 µM (active) and inactive.
As for `CC1=CC(C)(C)Nc2ccccc21`, the Potency result in test [1], in test [2], in [3], in test [4], in test [5] and in [6] was “inactive” each time. Further, the Potency result in test [7], in test [8], in test [9], in test [13], in [14] and in test [10] was “inactive” throughout. For the same compound, the Potency result in test [12] was “inactive”.
In the case of `c1ccc2c(c1)ccc1ncccc12`, the Potency entry in [1], in [2], in test [3], in test [4], in test [5] and in test [6] was “inactive” each time. The Potency entry in test [7], in test [8], in test [9] and in test [14] was “inactive” throughout.
`CC(=O)Oc1c(C)c(C)c2c(c1C)CC[C@@](C)(CCC[C@H](C)CCC[C@H](C)CCCC(C)C)O2`: the Potency in [1] is 49 µM (active) and inactive. The Potency result in [2], in [3], in [4], in test [5], in test [6] and in test [7] was “inactive” in each case. Further, the Potency entry in test [8], in test [9], in test [13], in [14] and in [12] was “inactive” throughout.
